From PubChem BioAssay AID540275 (National Center for Advancing Translational Sciences (NCATS), 2011)
In all, about 320,000 compounds went through this assay and about 620 (0.19%) were called active. About 6% were inconclusive and are not listed. No stated cut-off is given here; in the data, active means activation above about 80%; inconclusive means between about 30% and that limit; inactive means weaker than that. The entries come from a sample that favours actives as a whole.

What follows are molecules tested against Transient receptor potential cation channel subfamily V member 1 (Homo sapiens) (UniProt Q8NER1) (assay: HTS Assay for Compounds that Act as Agonists of the Vanilloid Receptor 1). Settings: TRPV1-expressing cells, Fluo-8 calcium influx, agonist mode; at 8.33 µM; hits give high values.
Text: The transient receptor potential ion channel, family V, number 1, (TRPV1) is one of the most important molecular transducers of painful stimuli and a potential target for analgesic drug development. Although recent clinical trials with orthosteric antagonists have not produced a successful drug because of a hyperthermia side effect and their tendency to block thermal noxious pain, this ion channel is undeniably well placed in the pain pathway, and the idea of blocking pain signals before they enter the CNS is an excellent concept and of proven efficacy when TRPV1 agonists are used. We propose a new approach involving allosteric modulation to impose an activity-dependent constraint within the context of inflammation and tissue damage that would alter the responsiveness of the channel in a way that an orthosteric vanilloid antagonist cannot achieve. We believe that the allosteric modulator approach has not been explored for this target. The main goal of this proposal is to identify additional, new, potent allosteric modulators of TRPV1 that can be used to investigate TRPV1 function. Our recent report provides evidence of proof of concept, but the compounds are just at the edge of utility in terms of potency. […] The question of whether they can be used as analgesic agents is complex, but if suitable compounds are identified then testing for analgesic properties will be conducted. NIH Chemical Genomics Center [NCGC] NIH Molecular Libraries Probe Centers Network [MLPCN] MLPCN Grant: MH089480-1A1 Assay Submitter (PI): Michael Iadarola, National Institute of Dental and Cranofacial Research
Upon TRPV1 activation in TRPV1 cells, the channel opens and extracellular cations flow through the channel into the cytosol. A calcium binding dye (Fluo-8) becomes fluorescent when bound to calcium. This dye is pre-loaded into cells and is used as a marker for calcium influx. The amount of accumulated calcium is precisely quantified using the FDSS kinetic reader and the calcium dye. For the HTS assay, freshly prepared cells are plated at a density of 2000/well in 3 ul medium in 1536-well plates and cultured overnight at 35.5C. Cells will be loaded with 1 ul of the homogeneous calcium dye (ABD Bioquest) at room temperature for 40 to 90 minutes. Plates will be loaded into the FDSS kinetic reader and a 1 sec / cycle for 10 second baseline signal will be measured. Compound library will then be added with a pintool at 23 nl and measured kinetically for 3 minutes. This portion of the read is considered the agonist portion of the screen. Following the 3 minutes of incubation, an on board pipettor will deliver 1 ul of capsaicin for a final concentration equal to the EC20. Signal will be measured kinetically for an additional 2 minutes. This portion of the read is considered the allosteric enhancer portion of the screen. The FDSS reader has a standard filter set capable of measuring calcium bound Fluo-8 (ex=480 and em=520 nm).
Further: 0% is about no effect.

Chain of Transient receptor potential cation channel subfamily V member 1 (Homo sapiens) (Q8NER1 whole entry, looked up): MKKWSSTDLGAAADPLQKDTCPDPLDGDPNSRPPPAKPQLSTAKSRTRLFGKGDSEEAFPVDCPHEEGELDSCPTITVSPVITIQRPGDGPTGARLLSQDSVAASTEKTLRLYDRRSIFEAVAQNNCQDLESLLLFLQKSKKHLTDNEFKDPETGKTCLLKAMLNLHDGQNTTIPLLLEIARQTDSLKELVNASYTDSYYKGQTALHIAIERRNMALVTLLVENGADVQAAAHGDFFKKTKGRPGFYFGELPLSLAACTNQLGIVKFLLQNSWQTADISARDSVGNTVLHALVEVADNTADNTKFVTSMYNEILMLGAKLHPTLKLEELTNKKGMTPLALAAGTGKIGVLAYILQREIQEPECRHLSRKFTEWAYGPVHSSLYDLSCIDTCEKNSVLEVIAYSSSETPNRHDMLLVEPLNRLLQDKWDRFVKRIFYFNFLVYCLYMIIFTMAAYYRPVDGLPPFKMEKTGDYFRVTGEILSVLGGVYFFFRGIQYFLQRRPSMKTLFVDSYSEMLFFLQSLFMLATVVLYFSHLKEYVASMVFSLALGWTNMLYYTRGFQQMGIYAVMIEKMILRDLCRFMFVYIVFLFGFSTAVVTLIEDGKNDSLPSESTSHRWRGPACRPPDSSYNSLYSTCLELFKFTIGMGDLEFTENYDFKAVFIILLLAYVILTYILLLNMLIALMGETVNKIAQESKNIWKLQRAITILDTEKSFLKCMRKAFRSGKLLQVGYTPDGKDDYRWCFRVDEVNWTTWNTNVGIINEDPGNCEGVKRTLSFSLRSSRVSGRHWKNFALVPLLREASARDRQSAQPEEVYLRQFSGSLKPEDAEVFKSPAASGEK

Row | SMILES | activation
1 | CC(NC(=O)COC(=O)c1ccc(Cl)cc1O)c1ccc(F)cc1 (stereo not drawn) | 96.5% (active)
2 | CCN(CC(=O)Nc1ccc(OC)cc1)C(=O)CSCc1ccc(C)cc1 | 12.3% (inactive)
3 | N#Cc1cccc(NC(=O)C2CCCN(C(=O)c3ccc(Cl)cc3)C2)c1 (stereo not drawn) | 11.9% (inactive)
4 | O=C(NC1CC1)c1cccc(Br)c1 | -0.868% (inactive)
5 | CC(C)c1nc(N2CCOCC2)c(C#N)c2c1COC(C)(C)C2 | 13.5% (inactive)
6 | CC(C)(C)c1ccc(C(=O)NCCC(=O)NCc2ccco2)cc1 | 25% (inactive)
7 | Cc1cccc(OCCC(=O)OCc2csc(CC(=O)Nc3ccccc3C)n2)c1 | 14.6% (inactive)
8 | O=C(NC1CCCC1)c1cc(-c2ccccc2)on1 | 22.2% (inactive)
9 | CC1CCCCC1NC(=O)NC(=O)COC(=O)C1=NN(c2ccccc2)C(=O)CC1 (stereo not drawn) | 0.278% (inactive)
10 | NC(=O)NCCCC(=O)O | 5.36% (inactive)
11 | COc1cc(OC)cc(-c2c(-c3cccs3)c3cc(-c4ccc(OC)cc4F)ccc3n2C)c1 | -2.36% (inactive)
12 | CC(=O)c1c(C)[nH]c(C(=O)COc2ccc3c(C)cc(=O)oc3c2)c1C | -2.89% (inactive)
13 | Cc1onc(C(=O)NN)c1-c1csc(COc2ccccc2)n1 | 2.64% (inactive)
14 | O=C(C1CC(=O)N(C2CCCC2)C1)N1CCN(c2cccc(C(F)(F)F)c2)CC1 (stereo not drawn) | 9.27% (inactive)
15 | O=C1NCC(=O)N(Cc2ccccc2)/C1=C/c1ccccc1 | 6.12% (inactive)
16 | CC1Cc2ccccc2N1S(=O)(=O)c1cccc(C(=O)NCC(c2ccco2)N2CCCC2)c1 (stereo not drawn) | 0.253% (inactive)
17 | Cc1cc(C)c(CN2CCN(C(=O)Cn3ccc(NC(=O)OCc4ccccc4)nc3=O)CC2)c(C)c1 | 1.97% (inactive)
18 | O=C(Nc1ccc(F)cc1)c1cc2c(s1)CCCC2 | 87.7% (active)
19 | OCC[C@H]1C[C@H](O)[C@@H](O)[C@]2(Cc3ccccc3CO2)O1 | 1.78% (inactive)
20 | Cc1cc(C(=O)COc2ccc(Br)cc2F)c(C)n1C1CC1 | 20.7% (inactive)
21 | CN(C)C(=O)c1ccc(NC(=O)COC(=O)c2cc3c(s2)CCCCC3)cc1 | 1.68% (inactive)
22 | COc1ccc(OC)c(/C=C/C(=O)c2ccc3c(c2)OCO3)c1 | 25.2% (inactive)

Row | SMILES | activation
23 | Cc1ccc(S(=O)(=O)N2CC(O)C[C@H]2C(=O)OCC(=O)Nc2ccc(N3CCOCC3)cc2)cc1C (stereo partly drawn) | -0.193% (inactive)
24 | CSCCC(NC(=O)c1ccco1)C(=O)NCCc1ccc(F)cc1 (stereo not drawn) | 0.184% (inactive)
25 | CC1CCc2sc(C(=O)NCC(c3ccco3)N3CCCCC3)cc2C1 (stereo not drawn) | 26.2% (inactive)
26 | Cc1ncoc1C(=O)NCCC(c1ccccc1)c1ccccc1 | 98.7% (active)
27 | COc1ccccc1-c1sc2ccccc2c1-c1ccc(Br)nc1 | 1.98% (inactive)
28 | O=C(NCC1CCCO1)c1cc2c(s1)CCCC2 (stereo not drawn) | 17.2% (inactive)
29 | CC(=O)c1ccc(OCCCC(=O)Nc2ccc(C)c(S(=O)(=O)N3CCOCC3)c2)cc1 | 5.88% (inactive)
30 | COc1ccc(C)cc1NC(=O)CN1c2cccc3cccc(c23)S1(=O)=O | -0.498% (inactive)
31 | CC(=O)c1ccc(-c2ccc(Cn3c(C)nc4cc(N)c(C)nc43)cc2)cc1 | 4.86% (inactive)
32 | O=c1c2ccccc2ccc2ccc(P(=O)(O)O)cc12 | -0.0431% (inactive)
33 | Cc1ccc(C(=O)NCC(c2cccs2)N(C)C)cc1S(=O)(=O)N1CCOCC1 (stereo not drawn) | 10.3% (inactive)
34 | O=C(NCc1ccccc1CN1CCCC1)c1cccc(S(=O)(=O)Nc2ccc(F)cc2)c1 | 2.73% (inactive)
35 | CN(CC(=O)Nc1ccc(Cl)c(C(F)(F)F)c1)C(=O)CCC(=O)c1ccccc1 | 17.3% (inactive)
36 | O=C(c1cc(COc2cccc(C(F)(F)F)c2)on1)N1CCSCC1 | 81.1% (active)
37 | CC(OC(=O)Cc1ccc(F)cc1)C(=O)N1CCc2ccccc21 (stereo not drawn) | 16.3% (inactive)
38 | Cc1ccc(O)c(CNc2nc3ccccc3n2C)c1 | 1.21% (inactive)
39 | CNS(=O)(=O)c1cccc(C(=O)OCCCC(=O)c2ccccc2)c1 | 4.36% (inactive)
40 | CC(C(=O)Nc1ccc(S(=O)(=O)N2CCCC2)cc1)N(C)Cc1ccc(F)cc1 (stereo not drawn) | 17.2% (inactive)
41 | COc1ccc(S(=O)(=O)N2CCOCC2)cc1NC(=O)c1ccc(OCC(C)C)c(OC)c1 | 3.95% (inactive)
42 | O=C(Nc1ccc(C(F)(F)F)cc1)c1cccc(-n2cnnn2)c1 | 11.1% (inactive)
43 | O=C(Nc1ccncc1)c1cc(-c2ccccn2)nc2ccc(Br)cc12 | 0.349% (inactive)
44 | O=C(c1ccc(Cl)c(S(=O)(=O)N2CCCCCC2)c1)N1CCN(c2ccc(O)cc2)CC1 | 13.5% (inactive)

Row | SMILES | activation
45 | CC(C)(C)C(=O)OCc1nc(-c2ccc(O)c(O)c2)cs1 | 91.2% (active)
46 | Nc1cc(N)nc(SCC(=O)Nc2cccc(S(=O)(=O)N3CCCCC3)c2)n1 | 1.32% (inactive)
47 | COC(=O)c1cc(Oc2ccc(S(=O)(=O)N3CCOCC3)cc2[N+](=O)[O-])cc(C(=O)OC)c1 | -0.765% (inactive)
48 | CC(C)c1ccc(NC(=S)NC2CC3C=CC2C3)cc1 (stereo not drawn) | 88.8% (active)
49 | CN(C(=O)CSc1nnc(-c2ccc3c(c2)OCO3)o1)C1CCS(=O)(=O)C1 (stereo not drawn) | 1.32% (inactive)
50 | CN(C)c1ccc(/C=C/C(=O)c2ccc(C(C)(C)C)cc2)cc1[N+](=O)[O-] | -0.491% (inactive)
51 | CC(C)c1ccc(S(=O)(=O)N2CCN(C(C)C(=O)NC3CCCC3)CC2)cc1 (stereo not drawn) | 10.1% (inactive)
52 | CN(c1ccccc1)S(=O)(=O)c1cccc(NC(=O)Cc2ccc(Cl)cc2)c1 | 6.78% (inactive)
53 | COc1ccc(NC(=O)COC(=O)c2n[nH]c3ccccc23)c(OC)c1 | 2.58% (inactive)
54 | CC(=O)Nc1ccc(S(=O)(=O)NC(C)C(=O)OCCOc2ccc(F)cc2)cc1 (stereo not drawn) | 3.17% (inactive)
55 | O=C(O)c1ccc(N/N=C/c2cn(-c3ccccc3)nc2-c2cccs2)cc1 | -2.97% (inactive)
56 | O=C(Nc1cccc2cccnc12)C(F)(F)F | -6.93% (inactive)
57 | CN(C(=O)CSc1nnc(-c2ccc(C(C)(C)C)cc2)n1C)C1CCS(=O)(=O)C1 (stereo not drawn) | 1.75% (inactive)
58 | CC(C)(C)NC(=O)NCc1ccco1 | 4.24% (inactive)
59 | CCCCc1ccc(NS(=O)(=O)c2cccc(C(=O)N3CCCN(C)CC3)c2)cc1 | -2.57% (inactive)
60 | O=C(CCc1ccccc1Cl)Nc1ccc(S(=O)(=O)Nc2nccs2)cc1 | -1.57% (inactive)
61 | CCN(CC)c1ccc(NC(=O)c2ccc(Cl)nc2)cc1 | 82% (active)
62 | COc1ccc(Cl)cc1NC(=O)CCN1CCOCC1 | -0.647% (inactive)
63 | O=C(/C=C/c1ccc(Cl)c([N+](=O)[O-])c1)c1ccc(O)cc1 | 83.8% (active)
64 | Cc1ccc2nc(-c3ccccn3)cc(C(=O)Nc3ccc4c(c3)OCO4)c2c1 | 90.2% (active)
65 | CC(C)N(C(=O)CN1CCN(S(=O)(=O)c2ccc(Br)s2)CC1)C(C)C | 17.4% (inactive)
66 | COc1cc(C(=O)NCC(c2ccco2)N2CCCC2)ccc1OCc1ccccc1 (stereo not drawn) | 3.05% (inactive)

Row | SMILES | activation
67 | Cc1sc2ncnc(N3CCC(C(=O)Nc4ccc(F)cc4Cl)CC3)c2c1C | 1.84% (inactive)
68 | CCn1c(=O)c(=O)n(CC)c2cc(N3CCCCC3)c(NC(=O)c3ccc(Cl)cc3)cc21 | -4.74% (inactive)
69 | CCN(CC)S(=O)(=O)c1ccc(N2CCOCC2)c(NC(=O)C(C)Oc2ccc(F)cc2)c1 (stereo not drawn) | 25.5% (inactive)
70 | O=C(CSC(=S)N1CCOCC1)c1cc(Br)cc(Br)c1O | -0.207% (inactive)
71 | Oc1ccc(Cl)cc1C1C=C(c2ccc3c(c2)OCO3)NC(c2c(F)cccc2Cl)N1 (stereo not drawn) | 2.17% (inactive)
72 | O=C(/C=C\c1cn(-c2ccccc2)nc1-c1cccs1)N1CCOCC1 | 96.6% (active)
73 | CCc1ccc(/C=C2\SC(N3CCOCC3)=NC2=O)cc1 | 89.7% (active)
74 | Cc1ccc(S(=O)(=O)NCCC(=O)NCc2ccc(Cl)cc2)cc1C | 21.8% (inactive)
75 | CCOC(=O)CSc1nc(N2CCOCC2)c2c(c1C#N)CC(C(C)C)OC2 (stereo not drawn) | 17.3% (inactive)
76 | CCN1C(=O)C(=O)N(CC(=O)Nc2cc(C)ccc2C)C1=O | -7.91% (inactive)
77 | CCN(CC)S(=O)(=O)c1ccc(OC)c(NC(=O)CCc2c(C)noc2C)c1 | -1.51% (inactive)
78 | Cc1ccc(NC(=O)c2cc3ccccc3o2)cc1 | 102% (active)
79 | Cc1ccc(CN2CC(C(=O)N3CCN(S(=O)(=O)c4ccccc4)CC3)CC2=O)cc1 (stereo not drawn) | 0.927% (inactive)
80 | O=C(COC(=O)CCCN1C(=O)c2cccc3cccc(c23)C1=O)NC1CCS(=O)(=O)C1 (stereo not drawn) | -0.543% (inactive)
81 | CSc1ccc(Cl)c(C(=O)OCC(=O)N2CCNC2=O)c1 | 5.56% (inactive)
82 | Cc1nc2c(c(=O)n1Cc1ccco1)c1nc3ccccc3nc1n2Cc1ccccc1 | 1.97% (inactive)
83 | Cc1cccc(C)c1NC(=O)COC(=O)c1c(C)nn(-c2ccccc2)c1C | 0.597% (inactive)
84 | COc1ccc(NC(=O)CC2SC(N3CCCCC3)=NC2=O)cc1OC (stereo not drawn) | 1.55% (inactive)
85 | COc1ccccc1Nc1cc(C(=O)NCCCN(C)C2CCCCC2)c2ccccc2n1 | 5.29% (inactive)
86 | Cc1cccc(C(=O)Nc2ccc3c(c2)C(=O)N(CC(C)C)C3=O)c1 | 80.9% (active)
87 | Cc1ccc2c(CN3CCN(S(=O)(=O)c4ccccc4C(F)(F)F)CC3)cc(=O)oc2c1 | 4.46% (inactive)
88 | O=C1C=C(c2cccc(Cl)c2O)C[C@@H](c2ccc(F)cc2)C1 | 15.9% (inactive)
